Test results published in PubChem BioAssay AID2551 (National Center for Advancing Translational Sciences (NCATS), 2010).
Among all 310,000 compounds or so, about 17,000 (5.5%) were called active. Roughly 11% stayed inconclusive and do not appear here. Calls come from the whole dose curve; as a rule, active = well fitted inhibition curve with a large enough effect; inconclusive = small, poorly fitted or top-dose-only effect, or effect the other way; inactive = no such curve, though single readings can be large or run the other way. This excerpt belongs to a sample that is enriched for actives.

Target: Nuclear receptor ROR-gamma (Mus musculus) (UniProt P51450)
Sequence (P51450 whole entry, looked up): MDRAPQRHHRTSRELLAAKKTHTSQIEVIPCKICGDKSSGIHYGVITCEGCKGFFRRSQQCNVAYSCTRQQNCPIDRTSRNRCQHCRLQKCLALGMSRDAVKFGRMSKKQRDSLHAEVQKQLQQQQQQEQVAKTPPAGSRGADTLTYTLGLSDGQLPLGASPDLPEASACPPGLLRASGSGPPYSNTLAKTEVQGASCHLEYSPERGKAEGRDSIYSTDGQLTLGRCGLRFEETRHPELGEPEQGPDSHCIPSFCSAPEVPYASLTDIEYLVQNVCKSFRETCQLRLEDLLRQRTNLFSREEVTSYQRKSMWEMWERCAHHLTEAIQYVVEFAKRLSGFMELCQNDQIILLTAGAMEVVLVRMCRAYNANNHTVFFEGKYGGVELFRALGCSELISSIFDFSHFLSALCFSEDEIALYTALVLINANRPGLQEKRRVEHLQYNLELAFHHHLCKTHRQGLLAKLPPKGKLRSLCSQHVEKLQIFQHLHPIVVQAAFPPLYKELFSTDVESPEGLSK
Assay: qHTS for inhibitors of ROR gamma transcriptional activity; note: nearly all actives have a fitted effect of over 60% in size
Conditions: Drosophila S2 Gal4-RORgamma UAS-luciferase reporter, 20 h; series mostly up to 53.6 µM; activity change, negative = inhibition: at the top concentration
Summary of the method: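 Drosophila S2 cells stably expressing Gal4-DBD/mouse RORγ fusion under metallothionein promoter plus UAS-luciferase; compound 1 h, then 700 uM CuSO4 induction for 20 h at ambient temperature; inhibition read as reduced luminescence.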
% is set by controls: 0 for no effect and ±100 for the full control effect; potency is the fitted concentration of half-maximal effect.

**Q.** `Cc1ccc2c(c1)N(C(=O)CCC(=O)NCc1cccnc1)CCO2` was tested. Which “activity change, negative = inhibition” value did it give?
**A.** The value was 2.85% (inactive).

**Q.** Which “activity change, negative = inhibition” value does the source give for `Fc1ccc(Br)cc1/C=N/n1cnnc1` here?
**A.** The value was -8.64% (inactive).

**Q.** With `COc1cc2c(cc1OC)/C(=C/C(=O)c1ccc(NC(C)=O)cc1)NCC2` as the compound, how does the “activity change, negative = inhibition” value read?
**A.** Its value is -26.3% (inactive).

**Q.** With `O=C(COc1ccccc1)NCCc1nc2ccccc2[nH]1` as the compound, how does the “activity change, negative = inhibition” value read?
**A.** Its value is 1.23% (inactive).

**Q.** How did the “activity change, negative = inhibition” value turn out when `COc1ccc(CNc2nc3c(c(=O)[nH]c(=O)n3C)n2Cc2ccccc2)cc1` was run?
**A.** Its value is 8.46% (inactive).

**Q.** How did the “activity change, negative = inhibition” value turn out when `CCN(CC)CCCNC(=O)c1c(O)c2cc(F)cc3c2n(c1=O)C(C)CC3` (centres undefined) was run?
**A.** The value was -23% (inactive).

**Q.** With `Cc1cccc(NC(=S)NCCc2ccc(F)cc2)c1C` as the compound, how does the Potency read?
**A.** The Potency was 2 µM (active).

**Q.** For `Cc1ccc(N(C(=O)c2snc(C(N)=O)c2N)C(C(=O)NCC2CCCO2)c2c[nH]c3ccccc23)cc1` (centres undefined), which “activity change, negative = inhibition” value is on record?
**A.** Its value is 19.8% (inactive).

**Q.** `Cc1cc(C)nc(N/N=C/c2ccc([N+](=O)[O-])o2)n1` was tested. Which “activity change, negative = inhibition” value did it give?
**A.** Its value is -25.4% (inactive).

**Q.** How did the “activity change, negative = inhibition” value turn out when `CCc1[nH]nc(C(=O)N2CCCC(CO)(Cc3ccc(F)cc3F)C2)c1C` (centres undefined) was run?
**A.** The value was 22% (inactive).

**Q.** With `CCOC(=O)C(C)Sc1nc2ccccc2c(=O)n1CC1CCCCC1` (centres undefined) as the compound, how does the “activity change, negative = inhibition” value read?
**A.** The value was 13.1% (inactive).

**Q.** `COCCNC(=O)COc1ccc(N(C)S(=O)(=O)c2ccc3ccccc3c2)cc1` was tested. Which “activity change, negative = inhibition” value did it give?
**A.** The value was -0.588% (inactive).

**Q.** With `CC(=O)N1CCN(c2cccc(C)c2C)CC1` as the compound, how does the “activity change, negative = inhibition” value read?
**A.** The value was -8.54% (inactive).

**Q.** `Cc1snc(SCc2c(F)cccc2Cl)c1C#N` was tested. Which “activity change, negative = inhibition” value did it give?
**A.** Its value is 15.7% (inactive).

**Q.** Which “activity change, negative = inhibition” value does the source give for `O=C(CCN1C(=O)C2C3CCC(C3)C2C1=O)Nc1ccc(Cl)cc1Cl` (centres undefined) here?
**A.** Its value is 15% (inactive).

**Q.** `O=C(OC1CCOC1=O)c1ccc(-c2nc3ccccc3s2)s1` (centres undefined) was tested. Which Potency did it give?
**A.** Its Potency is 3.55 µM (active).

**Q.** `CC(C)OCCCNC(=O)CN1C(=O)/C(=C/c2ccccc2F)Oc2ccccc21` was tested. Which “activity change, negative = inhibition” value did it give?
**A.** Its value is -0.186% (inactive).

**Q.** Which “activity change, negative = inhibition” value does the source give for `CC(=O)Nc1ccc(S(=O)(=O)N2CCC(C(=O)N[C@@H](Cc3ccccc3)C(=O)O)CC2)cc1` here?
**A.** Its value is 5.02% (inactive).

**Q.** `Brc1ccccc1C1N=C(c2ccccc2)NO1` (centres undefined) was tested. Which “activity change, negative = inhibition” value did it give?
**A.** Its value is 2.38% (inactive).

**Q.** Which Potency does the source give for `Oc1c(CN2CCN(c3ccc(F)cc3)CC2)cc(Cl)c2cccnc12` here?
**A.** The Potency was 0.562 µM (active).

**Q.** How did the “activity change, negative = inhibition” value turn out when `CCCNC(=O)c1ccc(N2CCC3(CC2)CC(c2ccc(Cl)cc2)=NO3)c([N+](=O)[O-])c1` was run?
**A.** The value was 20.5% (inactive).

**Q.** How did the “activity change, negative = inhibition” value turn out when `O=S(=O)(/N=C(/Nc1ccccn1)c1ccccc1)c1ccc(Cl)cc1` was run?
**A.** Its value is 38.3% (inactive).

**Q.** `O=C(Nc1ccc(Cl)cn1)c1ccc2c(c1)OCCO2` was tested. Which Potency did it give?
**A.** Its Potency is 8.91 µM (active).

**Q.** With `C/C(=N\NC(=O)c1ccccc1F)c1ccccn1` as the compound, how does the Potency read?
**A.** The Potency was 0.631 µM (active).

**Q.** `CCOc1nc(NCCN2CCOCC2)nc(Nc2ccc(C)cc2)n1` was tested. Which “activity change, negative = inhibition” value did it give?
**A.** Its value is 2.46% (inactive).

**Q.** How did the Potency turn out when `COc1ccccc1NC(=S)N1CCN(C(c2ccccc2)c2ccccc2)CC1` was run?
**A.** The Potency was 3.55 µM (active).

**Q.** `Cc1cc(C(=O)NCCCc2ccccc2)no1` was tested. Which “activity change, negative = inhibition” value did it give?
**A.** Its value is 17.6% (inactive).

**Q.** `Cc1sc2nc(SCCO)n(-c3ccccc3)c(=O)c2c1C` was tested. Which “activity change, negative = inhibition” value did it give?
**A.** Its value is 16.7% (inactive).

**Q.** How did the “activity change, negative = inhibition” value turn out when `Nc1ccn(C2CC(O)C(CO)O2)c(=O)n1` (centres undefined) was run?
**A.** The value was -20.3% (inactive).

**Q.** With `Cc1ccnc(-n2sc3ccccc3c2=O)n1` as the compound, how does the Potency read?
**A.** The Potency was 11.2 µM (active).

**Q.** For `O=C(Nc1ccc2c(c1)OCCO2)c1cnccn1`, which “activity change, negative = inhibition” value is on record?
**A.** Its value is -26.5% (inactive).

**Q.** Which “activity change, negative = inhibition” value does the source give for `O=C(Cc1ccccc1)Nc1ccc(NC(=O)c2cccnc2)cc1` here?
**A.** Its value is 28.3% (inactive).

**Q.** Which Potency does the source give for `COc1ccc(-c2cn(-c3ccc(OC)cc3)c(=S)[nH]2)cc1` here?
**A.** Its Potency is 0.398 µM (active).

**Q.** How did the “activity change, negative = inhibition” value turn out when `CC(C)(COC(=O)Nc1ccccc1)COC(=O)Nc1ccccc1` was run?
**A.** Its value is -2.91% (inactive).

**Q.** Which “activity change, negative = inhibition” value does the source give for `CCn1c(=S)sc2c(=O)n(CC(=O)Nc3cccc(Br)c3)c(C)nc21` here?
**A.** Its value is 31.8% (inactive).

**Q.** Which “activity change, negative = inhibition” value does the source give for `Oc1cccc(C2c3[nH]c4ccccc4c3CCN2Cc2cnn(-c3ccccc3)c2)c1` (centres undefined) here?
**A.** The value was 17.3% (inactive).

**Q.** With `Cc1ccc(Nc2nnc(SCc3ccccc3)s2)cc1` as the compound, how does the “activity change, negative = inhibition” value read?
**A.** Its value is 10.7% (inactive).

**Q.** For `CCc1cccc(C)c1NS(=O)(=O)c1cc(Br)cnc1N`, which “activity change, negative = inhibition” value is on record?
**A.** Its value is -4.25% (inactive).

**Q.** For `Cc1cccc(OCC(=O)NC(=S)Nc2ccccc2N2CCOCC2)c1`, which Potency is on record?
**A.** The Potency was 11.2 µM (active).

**Q.** Which “activity change, negative = inhibition” value does the source give for `O=C(CN1CCN(c2ccc(O)cc2)CC1)Nc1ccc(-c2ccccc2)cc1` here?
**A.** Its value is -1.13% (inactive).

**Q.** For `c1ccc2c(c1)OCC(c1nn3cnnc3s1)O2` (centres undefined), which “activity change, negative = inhibition” value is on record?
**A.** Its value is 16.7% (inactive).

**Q.** `Cc1c2cnn(CC(=O)NCCCN3CC(C)CC(C)C3)c(=O)c2c(C)n1Cc1ccc(Cl)cc1` (centres undefined) was tested. Which “activity change, negative = inhibition” value did it give?
**A.** The value was -33.5% (inactive).

**Q.** With `COc1ccc(C(=O)NC(C)Cn2nc(C)cc2C)cc1OC1CCN(C(C)=O)CC1` (centres undefined) as the compound, how does the “activity change, negative = inhibition” value read?
**A.** The value was 4.79% (inactive).

**Q.** `COc1ccc(/C=C/C(=O)NC(=S)NN2CCCCC2c2cccnc2)cc1` (centres undefined) was tested. Which Potency did it give?
**A.** Its Potency is 7.08 µM (active).

**Q.** For `COc1ccccc1NC(=O)/C=C/C(N)=O`, which Potency is on record?
**A.** The Potency was 4.47 µM (active).

**Q.** For `CC1=C/C(=N\OS(=O)(=O)c2ccccc2)C=CC1=O`, which Potency is on record?
**A.** Its Potency is 1.58 µM (active).

**Q.** How did the “activity change, negative = inhibition” value turn out when `O=c1c(-c2ccccc2)coc2cc(O)ccc12` was run?
**A.** Its value is 28.4% (inactive).

**Q.** With `O=Cc1c(NCCCN2CCCC2=O)c2ccccc2[nH]c1=O` as the compound, how does the “activity change, negative = inhibition” value read?
**A.** Its value is -8.89% (inactive).

**Q.** With `COc1ccc(-c2cc(=O)oc3cc(OCC(=O)N(C)C4CCS(=O)(=O)C4)ccc23)cc1` (centres undefined) as the compound, how does the “activity change, negative = inhibition” value read?
**A.** The value was 1.21% (inactive).

**Q.** `O=C(O)C1CC=CCC1C(=O)Nc1ccccc1C(=O)N1CCN(c2ccccc2)CC1` (centres undefined) was tested. Which “activity change, negative = inhibition” value did it give?
**A.** The value was 3.34% (inactive).

**Q.** With `OC(c1nc2ccc(F)cc2[nH]1)C(O)c1nc2ccc(F)cc2[nH]1` (centres undefined) as the compound, how does the “activity change, negative = inhibition” value read?
**A.** The value was -2.57% (inactive).

**Q.** Which “activity change, negative = inhibition” value does the source give for `CC(C)=CCN1CCN(Cc2cc3ccccc3[nH]2)CC1CCO` (centres undefined) here?
**A.** The value was 3.24% (inactive).

**Q.** For `O=c1oc2ccccc2cc1-c1csc(Nc2ccc(O)cc2)n1`, which “activity change, negative = inhibition” value is on record?
**A.** The value was 21.7% (inactive).

**Q.** `Cc1ccc(N(Cc2ccccc2O)C(=O)c2ccccc2F)cc1` was tested. Which “activity change, negative = inhibition” value did it give?
**A.** The value was -3.87% (inactive).

**Q.** `C=CCn1c2ccccc2c2nnc(SC(CC)C(=O)Nc3nc(C)c(C(=O)OCC)s3)nc21` (centres undefined) was tested. Which “activity change, negative = inhibition” value did it give?
**A.** The value was -6.1% (inactive).

**Q.** Which “activity change, negative = inhibition” value does the source give for `Cn1c(=O)c2sccc2n(Cc2ccc(Br)cc2)c1=O` here?
**A.** Its value is 61.6% (inactive).

**Q.** `COc1ccccc1CN1CCCC(N2CCN(c3ccc(F)cc3)CC2)C1` (centres undefined) was tested. Which “activity change, negative = inhibition” value did it give?
**A.** The value was -1.98% (inactive).

**Q.** Which “activity change, negative = inhibition” value does the source give for `COC(=O)N/N=C/c1ccc(/C=N/NC(=O)OC)cc1` here?
**A.** The value was 9.4% (inactive).

**Q.** Which “activity change, negative = inhibition” value does the source give for `COc1ccc(CCNC(=O)c2cnc(Cl)c(Cl)c2)cc1` here?
**A.** Its value is -3.9% (inactive).

**Q.** With `O=C(CCCN1CCc2[nH]c3ccc(F)cc3c2C1)c1ccc(F)cc1` as the compound, how does the “activity change, negative = inhibition” value read?
**A.** Its value is -24.2% (inactive).

**Q.** Which “activity change, negative = inhibition” value does the source give for `CC1(c2ccc(Cl)cc2)NC(=O)N(CC(=O)c2ccc3c(c2)OCO3)C1=O` (centres undefined) here?
**A.** The value was 9.33% (inactive).

**Q.** With `CCOc1cc(C)c(S(=O)(=O)NCc2ccccn2)cc1C` as the compound, how does the activity change, negative = inhibition read?
**A.** The activity change, negative = inhibition was -29.6% [at 1.91 µM] (inactive).

**Q.** For `COc1cccc2cc(C(N)=O)/c(=N\NC(=O)c3ccccc3)oc12`, which Potency is on record?
**A.** The Potency was 7.08 µM (active).

**Q.** `CC(C)CC(=O)c1c[nH]c(C(=O)NCc2ccccc2)c1` was tested. Which “activity change, negative = inhibition” value did it give?
**A.** Its value is 3.37% (inactive).

**Q.** For `COC(=O)CN1C(=O)[C@H]2[C@@H](C3CC3)N3C(=O)CN(Cc4ccc(-c5ccccc5)cc4)C(=O)[C@@]3(Cc3ccccc3)[C@H]2C1=O`, which “activity change, negative = inhibition” value is on record?
**A.** The value was 16.4% (inactive).

**Q.** How did the Potency turn out when `CC(NC(=O)c1ccco1)C(=O)Nc1nc(-c2ccccn2)cs1` (centres undefined) was run?
**A.** Its Potency is 11.2 µM (active).

**Q.** `Cc1ccc(/C=N/NC(=O)CSc2ccccn2)o1` was tested. Which “activity change, negative = inhibition” value did it give?
**A.** The value was 15.4% (inactive).

**Q.** How did the “activity change, negative = inhibition” value turn out when `CC(=O)Nc1ccc(NC(=O)CN2CCCC(C)C2)c(Cl)c1` (centres undefined) was run?
**A.** The value was 27.2% (inactive).

**Q.** With `Cc1ccc(NC(=O)c2cccnc2C(=O)Nc2ccc(C)cc2)cc1` as the compound, how does the “activity change, negative = inhibition” value read?
**A.** The value was 33.9% (inactive).
